# Assay results: PubChem BioAssay (NCATS)
# Where “and” joins values, the source holds several entries; their conditions need not be identical. Equal values may be shown once. Records with an inconclusive call do not appear. The source holds several records for some structures; these can differ, active in one and inactive in another. Calls of active or inactive are those of the source. Unless noted, calls come from the whole dose curve; as a rule, active = well fitted curve in the direction sought with a large enough effect; inconclusive = small, poorly fitted or top-dose-only effect, or another doubt; inactive = no such curve, though single readings can be large; an effect the other way counts as inactive or inconclusive.
# Key:
# [1] = qHTS Screen of the MIPE 4.0 Collection Against Ewings Sarcoma (RDES) (AID 1259252); conditions: RD-ES Ewing sarcoma viability, CellTiter-Glo, 48 h; series mostly up to 45.8 µM; note: nearly all actives have a fitted effect of over 35% in size; note: potency is the fitted concentration of half-maximal effect
# Procedure, shortened: (§1)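 Log-phase cells in RPMI with 5% FBS attached for 4 h, then received compounds as a titration for 48 h at 37C, 5% CO2. Viability was read by CellTiter-Glo luminescence and normalized to DMSO and no-cell wells.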
# [2] = qHTS Screen of the MIPE 4.0 Collection Against Ewings Sarcoma (TC71) (AID 1259253); conditions: TC71 Ewing sarcoma viability, CellTiter-Glo, 48 h; series mostly up to 45.8 µM; note: nearly all actives have a fitted effect of over 40% in size; note: potency is the fitted concentration of half-maximal effect
# Procedure, shortened: as §1
# [3] = qHTS Screen of the MIPE 4.0 Collection Against Ewings Sarcoma (EW8) (AID 1259255); conditions: EW8 Ewing sarcoma viability, CellTiter-Glo, 48 h; series mostly up to 45.8 µM; note: nearly all actives have a fitted effect of over 35% in size; note: potency is the fitted concentration of half-maximal effect
# Procedure, shortened: as §1
# [4] = qHTS Screen of the MIPE 4.0 Collection Against Ewings Sarcoma (TC32) (AID 1259256); conditions: TC32 Ewing sarcoma viability, CellTiter-Glo, 48 h; series mostly up to 45.8 µM; note: nearly all actives have a fitted effect of over 45% in size; note: potency is the fitted concentration of half-maximal effect
# Procedure, shortened: as §1
# [5] = Identifying Small Molecule Inhibitors of Pancreatic Cancer Stem Cells (SN12C, Adherent) (AID 1259358); conditions: viability/growth inhibition; series mostly up to 46.1 µM;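 note: cell survival measured after 48 h of compound exposure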; note: potency is the fitted concentration of half-maximal effect
# Procedure, shortened: (§2)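 Spheroids grown 14 days in stem cell media on hydrogel-coated nonadherent plates; 2D lines seeded directly. Compounds added after 4 h attachment, 48 h at 37C, 5% CO2; CellTiter-Glo luminescence normalized to DMSO (no inhibition) and no-cell wells (full inhibition).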
# [6] = Identifying Small Molecule Inhibitors of Pancreatic Cancer Stem Cells (A278, Adherent) (AID 1259361); conditions: series mostly up to 46.1 µM; note: nearly all actives have a fitted effect of over 35% in size
# Procedure, shortened: as §2
# [7] = Identifying Small Molecule Inhibitors of Pancreatic Cancer Stem Cells (Panc1, Adherent) (AID 1259362); conditions: Potency: viability; series mostly up to 46.1 µM; note: potency is the fitted concentration of half-maximal effect
# Procedure, shortened: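 Endpoint: ATP-based luminescence, 48 h drug exposure. Bortezomib at 9.2 uM final as full-kill control; DMSO vehicle as negative control; activity normalized between vehicle and cell-free wells.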
# [8] = P-glycoprotein substrates identified in KB-3-1 adenocarcinoma cell line, qHTS therapeutic library screen (AID 1346986); conditions: KB-3-1 parental cells viability, CellTiter-Glo, 72 h; series mostly up to 44.5 µM; note: nearly all actives have a fitted effect of over 60% in size;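 note: potency is the fitted concentration of half-maximal effect; potency is for cytotoxicity meaning loss of cell viability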
# Procedure, shortened: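 In 1536-well format, 500 cells/well received pinned compound titrations and were incubated 72 h, 5% CO2. Viability was read by CellTiter-Glo; cytotoxic if AC50 < 10 uM and efficacy >50%.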
# [9] = P-glycoprotein substrates identified in KB-8-5-11 adenocarcinoma cell line, qHTS therapeutic library screen (AID 1346987); conditions: KB-8-5-11 (P-gp overexpressing) viability, CellTiter-Glo, 72 h; series mostly up to 44.5 µM; note: nearly all actives have a fitted effect of over 65% in size; note: potency is the fitted concentration of half-maximal effect
# Procedure, shortened: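 Luminescence from CellTiter-Glo, read 5 min after addition, quantified survival of KB-8-5-11 (P-gp-overexpressing) cells exposed to compounds for 72 h. AC50 was derived from concentration-response curves.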
# [10] = NS1 protein of Zika virus - qHTS assay to identify small molecule inhibitors in human HEK 293 cells (AID 1347053); conditions: HEK293 ZIKV MR766 infection, NS1 TR-FRET, 24 h; series mostly up to 46.1 µM; note: nearly all actives have a fitted effect of over 55% in size; note: potency is the fitted concentration of half-maximal effect
# Procedure, shortened: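 Read-out is a two-antibody TR-FRET for ZIKV NS1, normalized between uninfected cells and infected cells. Compound added 1 h before MR766 infection at MOI 0.5; human HEK 293 cells incubated 24 h, 37 C.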
# [11] = Identifying Small Molecule Inhibitors of Pancreatic Cancer Stem Cells (SN12C, Spheroid) (AID 1259360); conditions: Potency: SN12C spheroid viability; series mostly up to 46.1 µM; note: potency is the fitted concentration of half-maximal effect
# Procedure, shortened: as §2
# [12] = Identifying Small Molecule Inhibitors of Pancreatic Cancer Stem Cells (A2780, Spheroid) (AID 1259357); conditions: Potency: A2780 spheroid viability; series mostly up to 46.1 µM;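 note: spheroids pre-formed over 14 days in stem cell medium on hydrogel; potency is the fitted concentration of half-maximal effect; compound exposure lasted 48 h before the ATP luminescence read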
# Procedure, shortened: as §2
# [13] = target: Atrial natriuretic peptide receptor 1 (Homo sapiens) (UniProt P16066); test: Natriuretic polypeptide receptor (hNpr1) antagonism - Pilot screen (AID 1347049; calls by dose curve;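 note: agonist-evoked cGMP luminescence read 20 min after hNppA addition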); conditions: hNpr1 cells, antagonist mode cGMP read-out; series mostly up to 57.5 µM
# Procedure, shortened: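 cGMP-sensor HEK293/hNpr1 cells, 1500/well, plated overnight at 37C. 2% GloSensor reagent, 2 h RT. Compound (23 nL pin transfer) 30 min RT, baseline luminescence pre-read. 0.1 nM hNppA, 20 min RT, post-read.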
# [14] = target: Atrial natriuretic peptide receptor 2 (Homo sapiens) (UniProt P20594); test: Natriuretic polypeptide receptor (hNpr2) antagonism - Pilot subtype selectivity assay (AID 1347050; calls by dose curve); conditions: NPR2-expressing cells, cGMP antagonist-mode read-out; series mostly up to 38.3 µM
# Procedure, shortened: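 Luminescence from a genetically encoded cGMP luciferase biosensor in hNpr2-expressing HEK293 cells is read before and 20 min after adding 1 nM hNppC. Test compounds, in interplate 1:5 titrations, are added 30-50 min ahead of the agonist.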
# Sequence of Atrial natriuretic peptide receptor 1 (Homo sapiens) (P16066 whole entry, looked up): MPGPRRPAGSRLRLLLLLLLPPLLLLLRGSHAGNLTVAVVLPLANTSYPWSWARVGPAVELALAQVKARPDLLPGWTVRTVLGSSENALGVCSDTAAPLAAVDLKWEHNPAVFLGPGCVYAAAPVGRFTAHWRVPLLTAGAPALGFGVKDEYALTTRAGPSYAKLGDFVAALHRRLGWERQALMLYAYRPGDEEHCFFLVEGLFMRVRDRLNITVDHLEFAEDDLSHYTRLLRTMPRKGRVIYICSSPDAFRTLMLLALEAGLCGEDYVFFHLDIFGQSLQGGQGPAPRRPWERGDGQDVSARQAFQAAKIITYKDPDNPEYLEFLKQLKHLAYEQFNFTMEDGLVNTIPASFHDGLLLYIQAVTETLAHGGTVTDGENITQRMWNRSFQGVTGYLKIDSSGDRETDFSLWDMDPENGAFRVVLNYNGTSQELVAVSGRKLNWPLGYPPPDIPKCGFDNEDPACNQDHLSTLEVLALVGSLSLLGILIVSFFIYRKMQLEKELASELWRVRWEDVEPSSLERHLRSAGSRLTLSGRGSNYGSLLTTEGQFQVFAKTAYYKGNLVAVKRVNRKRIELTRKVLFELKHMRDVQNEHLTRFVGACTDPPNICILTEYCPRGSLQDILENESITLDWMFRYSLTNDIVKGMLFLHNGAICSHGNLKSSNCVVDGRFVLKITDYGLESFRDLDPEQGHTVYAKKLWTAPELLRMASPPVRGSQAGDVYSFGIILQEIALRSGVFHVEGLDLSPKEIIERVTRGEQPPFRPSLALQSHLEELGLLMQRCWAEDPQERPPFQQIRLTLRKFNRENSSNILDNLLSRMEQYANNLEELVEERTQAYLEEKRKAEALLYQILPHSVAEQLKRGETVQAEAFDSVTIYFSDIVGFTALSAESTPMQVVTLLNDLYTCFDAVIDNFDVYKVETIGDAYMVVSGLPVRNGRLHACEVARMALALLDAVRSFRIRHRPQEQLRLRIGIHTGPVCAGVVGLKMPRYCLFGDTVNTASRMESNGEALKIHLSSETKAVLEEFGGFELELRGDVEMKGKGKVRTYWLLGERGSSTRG
# Sequence of Atrial natriuretic peptide receptor 2 (Homo sapiens) (P20594 whole entry, looked up): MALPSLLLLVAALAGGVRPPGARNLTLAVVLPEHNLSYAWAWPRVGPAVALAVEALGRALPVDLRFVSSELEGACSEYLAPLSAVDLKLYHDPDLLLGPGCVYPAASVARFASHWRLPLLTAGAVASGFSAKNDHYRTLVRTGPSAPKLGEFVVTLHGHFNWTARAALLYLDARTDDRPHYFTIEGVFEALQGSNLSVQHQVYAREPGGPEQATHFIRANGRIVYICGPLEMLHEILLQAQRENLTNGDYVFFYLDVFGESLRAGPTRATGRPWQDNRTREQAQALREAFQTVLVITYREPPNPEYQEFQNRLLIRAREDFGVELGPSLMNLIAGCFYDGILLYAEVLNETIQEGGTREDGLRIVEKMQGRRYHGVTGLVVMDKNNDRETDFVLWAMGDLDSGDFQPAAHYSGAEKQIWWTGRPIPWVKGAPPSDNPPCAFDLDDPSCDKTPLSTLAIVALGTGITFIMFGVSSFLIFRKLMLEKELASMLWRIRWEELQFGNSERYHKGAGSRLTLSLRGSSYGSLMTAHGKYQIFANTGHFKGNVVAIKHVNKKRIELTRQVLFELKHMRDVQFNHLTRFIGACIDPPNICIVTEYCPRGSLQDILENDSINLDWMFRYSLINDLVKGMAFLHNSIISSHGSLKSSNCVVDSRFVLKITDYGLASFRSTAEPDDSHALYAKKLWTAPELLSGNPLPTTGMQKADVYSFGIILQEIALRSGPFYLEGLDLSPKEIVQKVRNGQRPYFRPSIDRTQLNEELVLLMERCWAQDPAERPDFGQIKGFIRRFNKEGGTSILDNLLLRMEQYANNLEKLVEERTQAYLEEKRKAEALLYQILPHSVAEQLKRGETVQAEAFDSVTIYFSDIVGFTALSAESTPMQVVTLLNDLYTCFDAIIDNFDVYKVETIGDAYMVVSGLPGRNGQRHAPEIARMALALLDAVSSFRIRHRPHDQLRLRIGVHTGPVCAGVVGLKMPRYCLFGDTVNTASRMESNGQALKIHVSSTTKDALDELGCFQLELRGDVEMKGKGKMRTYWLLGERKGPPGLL
SMILES,Potency [1],Potency [2],Potency [3],Potency [4],Potency [5],IC50 (viability decrease) [6],Potency [7],Potency [8],Potency [9],Potency [10],Potency [11],Potency [12],Potency [13],outcome [14]
N#Cc1c(O)c2c(-c3ccc(-c4ccccc4O)cc3)csc2[nH]c1=O,14.8 µM (active),18.7 µM (active),20.9 µM (active),23.5 µM (active),inactive,inactive,inactive,inactive,inactive,inactive,,,,
CC(C)(C)OC(=O)Nc1ccc(-c2cc(C(=O)NCCCCCCC(=O)NO)no2)cc1,2.09 µM (active),2.96 µM (active),1.32 µM (active),1.66 µM (active),26.4 µM (active),2.35 µM (active),,,,26.4 µM (active),16.6 µM (active),,,
CCCCN1CCC(CNC(=O)c2c3n(c4ccccc24)CCCO3)CC1,8.33 µM (active),9.35 µM (active),14.8 µM (active),13.2 µM (active),,inactive,inactive,,,,inactive,,,
CC[C@H](CO)Nc1nc(NCc2ccccc2)c2ncn(C(C)C)c2n1,16.6 µM (active),20.9 µM (active),29.6 µM (active),20.9 µM (active),,18.7 µM (active),,,18.7 µM (active),inactive,,20.9 µM (active),inactive,inactive
CCC(=C(c1ccccc1)c1ccc(OCCN(C)C)cc1)c1ccccc1,26.4 µM (active),16.6 µM (active),20.9 µM (active),16.6 µM (active),,23.5 µM (active),,,,,18.7 µM (active),,,
Nc1nccc(Oc2ccc(NC(=O)c3c[nH]cc(-c4ccc(F)cc4)c3=O)cc2F)c1Cl,1.66 µM (active),2.96 µM (active),0.743 µM (active),2.64 µM (active),,23.5 µM (active),inactive,,23.5 µM (active) and 16.4 µM (active),inactive,,,,
CCCCc1nc2cc(C=CC(=O)NO)ccc2n1CCN(CC)CC,0.187 µM (active),0.372 µM (active),0.469 µM (active),0.0935 µM (active),,1.18 µM (active),,,7.43 µM (active),inactive,,,,
Cc1cc(Nc2cc(N3CCN(C)CC3)nc(C=Cc3ccccc3)n2)n[nH]1,5.4 µM (active),2.41 µM (active),1.71 µM (active),2.41 µM (active),,2.35 µM (active),,,6.05 µM (active),21.5 µM (active),inactive,,,
O=C(NC1CCNCC1)c1[nH]ncc1NC(=O)c1c(Cl)cccc1Cl,0.187 µM (active),0.264 µM (active),0.418 µM (active),0.209 µM (active),,,,0.58 µM (active),,3.72 µM (active),1.05 µM (active),,,
O=C(NCCCNc1nc(Nc2cccc(NC(=O)N3CCCC3)c2)ncc1I)c1cccs1,13.2 µM (active),16.6 µM (active),1.87 µM (active),2.35 µM (active),,6.62 µM (active) and 14.8 µM (active),11.8 µM (active) and 16.6 µM (active),11.6 µM (active),16.6 µM (active),,,,,
O=c1[nH]nc(Sc2ncc([N+](=O)[O-])s2)n1-c1ccc2c(c1)OCCO2,7.43 µM (active),6.62 µM (active),2.96 µM (active),2.96 µM (active),,26.4 µM (active),,,18.7 µM (active),,,,,
CNc1nccc(-c2cccnc2Oc2cc(C(=O)Nc3cccc(C(F)(F)F)c3)ccc2C)n1,4.18 µM (active),16.6 µM (active),18.7 µM (active),16.6 µM (active),,,,inactive,inactive and 16.4 µM (active),,18.7 µM (active),,,
C=CCn1c(=O)c2cnc(Nc3ccc(N4CCN(C)CC4)cc3)nc2n1-c1cccc(C(C)(C)O)n1,0.264 µM (active),0.332 µM (active),0.0833 µM (active),0.372 µM (active),,0.59 µM (active),590 nM (active),,3.72 µM (active) and 5.8 µM (active),0.418 µM (active),1.66 µM (active),,,
Cc1[nH]c2ccccc2c1CCNCc1ccc(C=CC(=O)NO)cc1,0.0935 µM (active),0.0833 µM (active),0.0935 µM (active),0.0469 µM (active),,0.118 µM (active),148 nM (active),,0.935 µM (active),,,,,
CC(C)(O)c1cc2nc(-c3cnc(N)nc3)nc(N3CCOCC3)c2s1,0.059 µM (active),0.132 µM (active),0.148 µM (active),0.0662 µM (active),,,,0.411 µM (active),,,,,,
C=C1C(=CC=C2CCCC3(C)[C@@H]([C@H](C)C=CC=CC(O)(CC)CC)CC[C@@H]23)C[C@@H](O)C[C@@H]1O (some centres undefined),18.7 µM (active),18.7 µM (active),23.5 µM (active),20.9 µM (active),,,,inactive,inactive,,18.7 µM (active),,,
Fc1cc(-c2cccc3ncc(-c4cnn(C5CCNCC5)c4)nc23)cc(F)c1CN1CCOCC1,20.9 µM (active),20.9 µM (active),20.9 µM (active),18.7 µM (active),,20.9 µM (active),,,20.9 µM (active) and 20.6 µM (active),20.9 µM (active),,,,
CCn1nnc2c(N3CCOCC3)nc(-c3ccc(NC(=O)Nc4ccc(C(=O)N5CCN(C)CC5)cc4)cc3)nc21,0.0148 µM (active),0.0418 µM (active),0.0066 µM (active),0.0074 µM (active),,,,0.058 µM (active),,,,,,
Cc1cn2cc(C(=O)N(C)CCO)cc(N[C@@H]3CCOc4cccc(C)c43)c2n1,inactive,inactive,inactive,inactive,,,,inactive,,,,,,
CN1CCN(c2cc(C(=O)Nc3ccc4c(c3)-c3c(c(C(N)=O)nn3-c3ccc(F)cc3)CC4)c(Cl)cn2)CC1,2.64 µM (active),4.18 µM (active),20.9 µM (active),13.2 µM (active),,23.5 µM (active),,29.1 µM (active),23.5 µM (active),26.4 µM (active),,,,
CC(C)(C)c1cc(NC(=O)Nc2ccc(-c3cn4c(n3)sc3cc(OCCN5CCOCC5)ccc34)cc2)no1,inactive,inactive,inactive,inactive,,10.5 µM (active),,,inactive,inactive,,,,
c1cc(-c2cnn3cc(-c4ccc(OCCN5CCCCC5)cc4)cnc23)ccn1,20.9 µM (active),14.8 µM (active),18.7 µM (active),20.9 µM (active),,26.4 µM (active),,6.51 µM (active),2.35 µM (active) and 10.3 µM (active),,inactive,,,
Clc1ccc2ncc(-c3cccc(NC4CNC4)n3)n2c1,18.7 µM (active),20.9 µM (active),3.32 µM (active),18.7 µM (active),,,inactive,inactive,inactive,inactive,inactive,,,
C#Cc1cccc(Nc2ncnc3cc(OC)c(OCCCCCCC(=O)NO)cc23)c1,0.0209 µM (active),0.0743 µM (active),0.059 µM (active),0.0372 µM (active),,1.18 µM (active),,,,inactive,,,,
CC(NCc1ccc2c(c1)nc(NC(=O)c1ccc(-c3cn[nH]c3)s1)n2CC(C)(C)O)C(C)(C)C (centres undefined),0.469 µM (active),0.332 µM (active),0.469 µM (active),0.372 µM (active),,,264 nM (active),,4.18 µM (active),,0.469 µM (active),,,
Nc1ccccc1NC(=O)c1ccc(CNc2nccc(-c3cccnc3)n2)cc1,1.32 µM (active),1.05 µM (active),1.05 µM (active),0.935 µM (active),,1.18 µM (active),,,2.96 µM (active) and 2.31 µM (active),inactive,,,,
